PAFAH2 inh: PAFAH2 (human) inhibition; Q99487; recombinant PAFAH2, FP-rhodamine activity probe, fluorescence polarization; inhibition, % at 3.39 µM; hit rate 0.99% among 340,000;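 active = inhibition above the mean over all tested compounds plus 3 SD, cut at about 30% in these data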;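 also: inhibitors block probe labeling of enzyme so polarization drops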
PAFAH1B3 FP inh: blocks human PAF acetylhydrolase 1B catalytic subunit 3 | Q15102 | recombinant PAFAH1B3, FP-rhodamine probe, fluorescence polarization | inhibition, % at 3.39 µM | hit rate 0.28% among 340,000;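 active = inhibition above the screen-wide average of all tested compounds plus 3 SD, cut at about 25% in these data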
Target sequence (Q15102 whole entry, looked up): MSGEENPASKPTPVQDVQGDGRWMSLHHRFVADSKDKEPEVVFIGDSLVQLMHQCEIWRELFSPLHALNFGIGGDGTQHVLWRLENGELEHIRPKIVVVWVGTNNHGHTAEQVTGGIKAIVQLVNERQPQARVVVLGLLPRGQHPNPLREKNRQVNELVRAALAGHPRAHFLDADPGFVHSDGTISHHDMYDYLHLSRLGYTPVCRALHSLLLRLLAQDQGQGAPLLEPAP
PAFAH1B2 inh: PAFAH1B2 (human) inhibition | recombinant PAFAH1B2, FP-rhodamine activity probe, fluorescence polarization | P68402 | AID 492953 | inhibition, % at 3.39 µM | hit rate 1.2% among 340,000;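 active = inhibition above the mean of all tested compounds plus 3 SD, cut at about 24% in these data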
LYPLA2 inh: LYPLA2 (human) inhibition in PME1 counter-screen. recombinant LYPLA2, FP-Rh probe fluorescence polarization. inhibition, % at 5.9 µM. hit rate 0.38% among 320,000. O95372;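 active = inhibition above the screen-wide mean plus 3 SD, limit set per campaign, cut at about 26% in these data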
Target sequence (O95372 whole entry, looked up): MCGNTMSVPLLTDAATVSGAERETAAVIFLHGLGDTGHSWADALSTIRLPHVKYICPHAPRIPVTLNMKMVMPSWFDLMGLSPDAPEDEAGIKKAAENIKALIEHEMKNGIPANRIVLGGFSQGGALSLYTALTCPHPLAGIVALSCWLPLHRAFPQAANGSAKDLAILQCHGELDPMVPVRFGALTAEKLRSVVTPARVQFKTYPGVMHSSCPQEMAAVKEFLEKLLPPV
pPAFAH FP inh: pPAFAH (human) enzyme inhibition; Q13093; recombinant pPAFAH, FP-rhodamine probe fluorescence polarization; inhibition, % at 3.39 µM; hit rate 1.5% among 330,000; AID 463082;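 active = inhibition above the mean inhibition across the screen plus 3 SD, cut at about 25% in these data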;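 also: inhibitors block binding of the rhodamine activity-based probe so polarization drops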
LYPLA1 inh: counter-screen for PME1 inhibitors: inhibitors of human LYPLA1; AID 2174; hit rate 0.16% among 320,000; O75608; recombinant LYPLA1, FP-Rh probe fluorescence polarization; inhibition, % at 5.9 µM;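 active = inhibition above the mean of all tested compounds plus 3 SD, set per campaign, cut at about 14% in these data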;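 also: inhibitors block serine hydrolase probe labeling of LYPLA1 so polarization falls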
Target sequence (O75608 whole entry, looked up): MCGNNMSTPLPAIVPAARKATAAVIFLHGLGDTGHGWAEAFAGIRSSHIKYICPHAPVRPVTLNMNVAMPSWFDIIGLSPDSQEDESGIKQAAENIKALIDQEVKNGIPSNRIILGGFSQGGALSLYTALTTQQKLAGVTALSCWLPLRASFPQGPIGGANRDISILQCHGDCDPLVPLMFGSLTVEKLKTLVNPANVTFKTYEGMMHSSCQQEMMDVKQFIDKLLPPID
pPAFAH confirm: confirmation of human plasma PAF acetylhydrolase (pPAFAH) inhibitors. hit rate 72% among 2,300. recombinant pPAFAH, FP-Rh probe fluorescence polarization. shares compounds with pPAFAH FP inh. inhibition, % at 3.39 µM. AID 463230;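 active = mean inhibition of the triplicate above the hit cutoff set for the earlier primary screen, cut at about 25% in these data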
Large screens that a line does not name were inactive (follow-up assays come after a bar, where shown). The list is not random: actives were taken first. Their share in the collection is about 2.9%.

O=C(N/N=C/c1cc(Br)cc([N+](=O)[O-])c1O)c1ccc(NC(=O)c2ccc(F)cc2)cc1	pPAFAH FP inh 38.0 | pPAFAH confirm 55.0
O=[N+]([O-])c1ccc(N=Nc2c(Cl)cc(O)cc2Cl)cc1	pPAFAH FP inh 46.4 | pPAFAH confirm 39.2
Cc1cc(/C=C(\C#N)C(=O)NCC2CCCO2)c(C)n1-c1ccc(Cl)cc1 (stereo unspecified)	pPAFAH FP inh 66.6 | pPAFAH confirm 68.9
COC(=O)C1=C(C(=O)OC)SC2(S1)C(C(=O)OC)=C(C(=O)OC)SC1=C2c2cccc(C)c2NC1(C)C	none
COc1ccccc1Nc1ncc(C(=O)N2CCC(C(N)=O)CC2)c2ccccc12	none
Cc1nnc(NC(=O)C2COc3ccccc3O2)s1 (stereo unspecified)	none
CCCCOc1ccc(-c2cc(C(=O)NNC(=S)NCC)c3ccccc3n2)cc1	pPAFAH FP inh 41.7 | pPAFAH confirm 50.7
Cc1cc(C)c(S(=O)(=O)N(C)CC(=O)N2CCCCC2)c(C)c1	pPAFAH FP inh 51.6 | pPAFAH confirm inactive
COc1ccc(-c2csc(NS(=O)(=O)c3ccc([N+](=O)[O-])cc3)n2)cc1	pPAFAH FP inh 38.2 | pPAFAH confirm 44.7
O=Cc1cc2cc3c(cc2nc1Cl)OCCO3	none (no result: PAFAH2 inh, PAFAH1B3 FP inh, PAFAH1B2 inh)
Nc1nc(N)nc(-c2ccc(Oc3ccccc3)cc2)n1	none
CS(=O)(=O)N(Cc1ccccc1)c1ccc(C(=O)N2CCN(c3cccc(Cl)c3)CC2)cc1	none
O=[N+]([O-])c1cc(C(F)(F)F)cc([N+](=O)[O-])c1NN=C1CCCCC1	pPAFAH FP inh 34.9 | pPAFAH confirm inactive
O=C(CN1C(=O)/C(=C\c2ccco2)SC1=S)Nc1ccc(O)cc1C(=O)O	pPAFAH FP inh 42.4 | pPAFAH confirm inactive
O=c1[nH]c2ccc(S(=O)(=O)Nc3ccccc3O)cc2[nH]1	none
Cc1ccc(S(=O)(=O)N2CCN(C(=O)COC(=O)C3CC3C)CC2)c(C)c1 (stereo unspecified)	none
O=C(O)c1cc(-c2ccc(/C=C3\NC(=O)N(c4ccc(Cl)cc4)C3=O)o2)ccc1Cl	pPAFAH FP inh 37.1 | pPAFAH confirm inactive
O=C(CCCN1C(=O)/C(=C/c2ccco2)SC1=S)Nc1ccccc1C(=O)O	pPAFAH FP inh 64.9 | pPAFAH confirm inactive
CC1Cc2ccccc2N1S(=O)(=O)c1cccc(C(=O)NCc2ccccn2)c1 (stereo unspecified)	none
O=C(CCc1ccccc1)NNC(=S)NC(=O)c1ccccc1	pPAFAH FP inh 41.1 | pPAFAH confirm inactive
COc1cc2c(cc1OC)-c1cc(Nc3ccc4c(c3)OCCO4)nc(=O)n1CC2	none
Cn1c(=O)c(Nc2ccc(O)cc2)c2c3c(cccc31)C(=O)c1ccccc1-2	pPAFAH FP inh 40.7 | pPAFAH confirm 39.7
Nc1c(S(=O)(=O)O)cc(NC(=O)c2ccccc2)c2c1C(=O)c1ccccc1C2=O	PAFAH2 inh 53.8, PAFAH1B3 FP inh 49.4, PAFAH1B2 inh 34.4, pPAFAH FP inh 84.0 | pPAFAH confirm 90.1
O=C(c1ccccc1)c1ccc(OC(=O)N2CCOCC2)cc1	PAFAH2 inh 35.0, pPAFAH FP inh 52.3 | pPAFAH confirm 53.3
O=C(Nc1ccc(O)cc1)c1cc2n(n1)C(C(F)(F)F)CC(c1ccco1)N2 (stereo unspecified)	none
Cc1ccc(C)c(S(=O)(=O)NCC(=O)OCC(=O)Nc2sccc2C(N)=O)c1	none (no result: LYPLA2 inh, pPAFAH FP inh, LYPLA1 inh)
O=C(NC1CCCCC1)[C@H](O)[C@@H](O)C(=O)NC1CCCCC1	none
CC(=O)Nc1ccc(C(=O)N2CCN(S(=O)(=O)c3ccc4c(c3)OCCCO4)CC2)cc1	none
CNc1ccccc(-c2ccc3cc4c(cc3n2)OCO4)c1=O	pPAFAH FP inh 83.9 | pPAFAH confirm inactive
Cc1ccc2nc(Nc3nc(C)cc(C(F)(F)F)n3)nc(C)c2c1	none
Cc1c(C(=O)N2CCCCC2)c(S(=O)(=O)N2CCN(c3ccc(F)cc3)CC2)c(C)n1C	none
C=C1c2cccc(O)c2C(O)=C2C(=O)[C@]3(O)C(O)=C(C(N)=O)C(=O)[C@@H](N(C)C)[C@@H]3[C@@H](O)[C@H]12	pPAFAH FP inh 94.8 | pPAFAH confirm inactive
CCCCN1Cc2c(nc3cc(-c4ccco4)[nH]n3c2=O)C1=O	PAFAH2 inh 32.2, pPAFAH FP inh 63.0 | pPAFAH confirm inactive
CCCCOC(=O)c1ccc(OC(=O)N2CCOCC2)cc1	PAFAH2 inh 36.2, pPAFAH FP inh 93.5 | pPAFAH confirm 97.1
O=C(CCOc1ccccc1)Nc1ccnn1C1CCN(Cc2ccc(CO)o2)CC1	pPAFAH FP inh 43.2 | pPAFAH confirm inactive
COc1cc(/C=N/NC(=O)c2ccc(-c3ccccc3)cc2)cc(OC)c1OC	none
COc1cc(OC)c2c(O)c3c(c(-c4c5c(c(O)c6c(OC)cc(OC)cc46)CO[C@@H](C)[C@H]5O)c2c1)[C@H](O)[C@H](C)OC3	pPAFAH FP inh 78.0 | pPAFAH confirm 67.6
O=[N+]([O-])c1ccccc1/C=C/C=N/n1c(-c2ccccc2)n[nH]c1=S	none
CC(=O)Nc1ccc(S(=O)(=O)Nc2nc3ccccc3nc2Nc2ccc(N)cc2)cc1	pPAFAH FP inh 38.0 | pPAFAH confirm inactive
O=C(O)CC/C(=N\Nc1ccccc1[N+](=O)[O-])c1cccs1	none
CC(C)Cn1c(=O)c(C(=O)NCc2ccccn2)c(O)c2ccccc21	pPAFAH FP inh 55.7 | pPAFAH confirm inactive
COc1ccc(Oc2nc(-c3cccnc3)nc3ccccc23)cc1	none
CC1CCCCN1CC(=O)NC(=O)NCc1ccccc1 (stereo unspecified)	none
O=C(c1cc(-c2cccs2)on1)N1CCN(c2ccccc2)CC1	none
COc1ccc(-n2cnc3cc(NS(=O)(=O)c4ccc(C)cc4)ccc32)cc1	none
O=C(O)C(=O)Nc1ccc(NC(=O)C(c2ccccc2)c2ccccc2)cc1	none (no result: LYPLA2 inh, pPAFAH FP inh, LYPLA1 inh)
Nc1nc(-c2ccccc2)c(N=Nc2ccccc2Cl)s1	pPAFAH FP inh 38.9 | pPAFAH confirm 52.7
Cc1ccc(/C=C2/SC(=S)N(C3CCCCC3)C2=O)o1	pPAFAH FP inh 37.4 | pPAFAH confirm inactive
O=C(COC(=O)Cc1ccc(Cl)cc1Cl)Nc1ccc(OC(F)F)cc1	none
CC(CCC(C)C(C)(C)C)[C@@H]1CC[C@H]2C3C[C@H](OS(O)(=S)=S)[C@H]4C[C@H](OS(O)(=S)=S)[C@@H](OS(O)(=S)=S)C[C@]4(C)[C@H]3CC[C@]12C (stereo partly specified) (tested in a mixture with another compound)	pPAFAH FP inh 35.5 (no result: LYPLA2 inh, LYPLA1 inh) | pPAFAH confirm inactive
COc1ccc2oc(C(=O)OCC(=O)Nc3ccc(NC(C)=O)cc3)c(C)c2c1	none

Assay outcomes: PubChem, The Scripps Research Institute Molecular Screening Center
